Screens from PubChem BioAssay.
PLK1 PBD inh: blocks phosphopeptide binding to human PLK1 polo-box domain; P53350; Plk1 PBD binding of FITC phosphopeptide, fluorescence polarization; Potency, µM, usual class: inhibitors; hit rate 2.8% among 360,000; also: series mostly up to about 57 µM; nearly all actives have a fitted effect of over 65% in size
MBNL1 CUG block: blocks human MBNL1 binding to CUG repeat RNA | hit rate 0.036% among 280,000 | TR-FRET MBNL1-His/biotin-(CUG)12 binding, 665/545 ratio | Potency, µM (titrated, usually from 57.5 µM), most hits filed as inhibitors | Q9NR56 | AID 2675; active = well fitted inhibition curve with a large enough effect in the signal ratio, with a control signal flat, not every such curve was filed as active; inconclusive = small, poorly fitted or top-dose-only effect, or effect the other way, or a change in a side signal; inactive = no such curve, though single readings can be large or run the other way; the % refers to the signal ratio
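TR-FRET readout: Ex 340 nm, 665/545 nm emission ratio, normalized to buffer-only (basal) and MBNL1-(CUG)12 controls. Complex of MBNL1-His with Biotin-(CUG)12, compounds 92 nM–58 uM, incubated 60 min at room temperature.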
KCNH2 3.1 inh: KCNH2 3.1 (human) potassium channel inhibition | U2OS KCNH2 3.1, thallium flux FluxOr; hits give low values | activity change, % (tested at about 1.8 µM) | hit rate 0.95% among 340,000 | AID 720553;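 active = maximum activity change below -70%; inconclusive = maximum activity change from -70% to -50%; inactive = maximum activity change above -50%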;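 also: thallium influx rate constant from kinetic fluorescence after stimulation buffer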
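Virally transduced U2OS (3.1 isoform, 4 h infection in dark at RT) → overnight 37 C → FluxOr + Red40 in HBSS/HEPES, 45 min → stimulation buffer, 2 min kinetic read → rate constant vs DMSO controls.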
CBFb-RUNX1 inh: inhibitors of human CBF-beta and RUNX1 interaction; Q01196+Q13951; AlphaScreen CBFb-His/RUNX1-biotin binding, biochemical; Potency, µM (series often up to 59.8 µM), hits mostly inhibitors; 230,000 tested, under 10 active
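CBF-beta (His) and RUNX1 (biotin), 30 nM each; 20 min preassociation; + compound, 15 min; + beads 50 ng each (Ni, streptavidin), 90 min; RT; AlphaScreen read.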
KCNH2 WT inh: KCNH2 (human, wildtype) channel inhibition | activity change, % at 1.84 µM | U2OS, BacMam KCNH2, thallium flux FluxOr; hits give low values | hit rate 0.37% among 340,000;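 active = maximum activity change below -70%; inconclusive = maximum activity change between -70% and -50%; inactive = maximum activity change above -50%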
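U2OS cells transduced with wild-type KCNH2 virus are loaded with FluxOr dye for 45 min, and thallium flux is measured in kinetic reads before and after stimulation buffer. Rate constants are normalized to DMSO controls.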
VDR inh: vitamin D3 receptor (human) inhibition. VDR-SRC2-3 peptide fluorescence polarization, 2 h. Potency, µM, actives largely listed as inhibitors. hit rate 0.93% among 400,000. AID 504847
Target sequence (P11473 whole entry, looked up): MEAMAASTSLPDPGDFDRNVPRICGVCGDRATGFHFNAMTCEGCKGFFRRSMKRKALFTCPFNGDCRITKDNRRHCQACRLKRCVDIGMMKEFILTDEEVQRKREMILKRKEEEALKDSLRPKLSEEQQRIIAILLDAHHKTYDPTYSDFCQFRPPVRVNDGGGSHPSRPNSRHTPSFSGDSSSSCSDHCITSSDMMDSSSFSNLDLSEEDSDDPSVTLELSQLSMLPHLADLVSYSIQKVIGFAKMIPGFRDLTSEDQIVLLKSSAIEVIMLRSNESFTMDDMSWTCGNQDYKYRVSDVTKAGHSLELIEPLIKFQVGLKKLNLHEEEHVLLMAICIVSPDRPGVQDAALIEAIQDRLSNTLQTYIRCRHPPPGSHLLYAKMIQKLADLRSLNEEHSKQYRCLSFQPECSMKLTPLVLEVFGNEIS
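Fluorescence polarization assay measuring small-molecule disruption of VDR binding to the coregulator peptide SRC2-3. Compounds were pin-transferred (23 nl) into the reagent mix and incubated 2 h at room temperature before reading.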
A number is an active result; – = inactive; ? = inconclusive; · = not tested or not shown; ! = not active in a repeat; [ ] = dose if it differs, or a comment. An excerpt weighted towards active compounds, which were near 3.8% of everything screened. Unless noted, calls follow the shape of the dose curve; as a rule, active = well fitted curve in the direction sought with a large enough effect; inconclusive = small, poorly fitted or top-dose-only effect, or another doubt; inactive = no such curve, though single readings can be large; an effect the other way counts as inactive or inconclusive.

SMILES	PLK1 PBD inh	MBNL1 CUG block	KCNH2 3.1 inh	CBFb-RUNX1 inh	KCNH2 WT inh	VDR inh
CC1C(=O)OC2O[C@]3(C)CC[C@H]4C(C)CCC1[C@]24OO3 (stereo partly specified)	·	·	·	–	·	–
Cc1cc(C)cc(N2C(=O)/C(=C\c3ccc(N4CCN(C)CC4)o3)C(=O)NC2=S)c1	–	?	–	–	–	–
CC(C)C[C@H](NC(=O)[C@H](CC(C)C)NC(=O)[C@H](Cc1ccccc1)NC(=O)[C@@H](N)Cc1ccc(O)cc1)C(=O)N[C@@H](CCCN=C(N)N)C(=O)N[C@@H](CC(N)=O)C(=O)N1CCC[C@H]1C(=O)O	·	·	·	–	·	–
CCn1c(O)c(/C=N/NC(=O)c2ccccc2)c(=O)[nH]c1=S	–	–	–	–	–	–
CC(C)=CCCC1(C)C=Cc2c(O)c3c(c(CC=C(C)C)c2O1)OC12C(=CC4CC1C(C)(C)OC2(C/C=C(/C)C(=O)O)C4=O)C3=O (stereo unspecified)	·	·	·	–	·	2.24µM
COc1ccccc1N1C(=O)NC(=O)/C(=C/c2ccc3c4c(cccc24)CC3)C1=O	7.5µM	?	–	–	–	50µM
CCN1/C(=C\C=C\C2=[N+](CC)c3ccccc3C2(C)C)C(C)(C)c2ccccc21	–	?	?	?	-208.0	–
CC(=O)NC1N=C(C)N(c2ccccc2)C1=O (stereo unspecified)	26.7µM	?	–	–	–	?
NS(=O)(=O)c1ccc(CNC(=O)COc2ccc3c4c(c(=O)oc3c2)CCCC4)cc1	24µM	–	–	·	–	–
C=CCOc1ccc(CC2C(=O)N(C)C(=O)N(C)C2=O)cc1	?	?	–	–	–	–
O=Cc1ccc(Cl)cc1Cl	·	·	·	–	·	·
CC(=O)C(Sc1ncnc2c1nnn2-c1ccc(F)cc1)C(=O)N(C)C (stereo unspecified)	24µM	–	–	–	–	50µM
CC(C)(COCC1CO1)COCC1CO1 (stereo unspecified)	·	·	·	–	·	·
Cc1cccc(OCCn2cccc2/C=C2/C(=O)NC(=O)N(Cc3ccco3)C2=O)c1	1.9µM	–	–	·	–	–
COCCNC(=O)Cn1cc(/C=C2\C(=O)NC(=O)N(c3cccc(C)c3C)C2=O)c2ccccc21	3.77µM	–	–	·	–	?
CCOC(=O)c1c(/N=C/C2C(=O)NC(=O)NC2=O)sc2c1CCC2	–	–	–	–	–	–
O=C(O)c1cc(Oc2ccc([N+](=O)[O-])cc2)cc(Oc2ccc([N+](=O)[O-])cc2)c1	·	·	·	–	·	44.7µM
O=C(NC1CCCCC1)Oc1cc2oc(=O)sc2cc1Cl	2.7µM	–	–	–	–	32µM
O=C1NC(=O)N(Cc2ccco2)C(=O)/C1=C\c1cccn1CCOc1ccc(Cl)cc1	1.9µM	–	–	?	–	–
Cc1ccc(CC2C(=O)N(C)C(=O)N(C)C2=O)s1	27µM	–	–	–	–	?
Cc1ccc(Cn2nnnc2CN2CCC(n3nnc4cc(C)ccc43)CC2)cc1	–	–	–	–	–	–
Cc1ccc(/C=C2\C(=O)NC(=O)N(CC3CCCO3)C2=O)s1 (stereo unspecified)	4.7µM	–	–	–	–	?
CCOC(=O)[C@]12Cc3cc(C)ccc3[C@H]1N(Cc1ccccc1)C(=O)c1cc(F)c(F)cc12	11µM	·	·	·	·	·
ClC(Cl)=C(Cl)Cl	·	·	·	–	·	·
COc1ccc(NC(=O)N2CCC3(CC2)CCN(C(=O)Oc2ccccc2)CC3)cc1	·	·	·	·	·	–
SMILES	PLK1 PBD inh	MBNL1 CUG block	KCNH2 3.1 inh	CBFb-RUNX1 inh	KCNH2 WT inh	VDR inh
COc1ccccc1N1CCN(Cc2ccccc2Cl)CC1	–	?	–	–	–	–
CN1C(=O)C(=Cc2ccccc2OCc2ccccc2Cl)C(=O)N(C)C1=O	2.99µM	–	–	–	–	?
CCOc1nc(NC(C)C)nc(N2CC3CC(C2)c2cccc(=O)n2C3)n1 (stereo unspecified)	7.52µM	–	–	–	·	?
CC(=O)[O][Hg][c]1ccccc1	·	·	·	–	·	1.8µM
c1ccc2c(c1)c1cc[n+]2CCCCC[n+]2ccc(c3ccccc32)NCCCCCN1	·	·	·	–	·	–
CCCCC1(C2CCCC2)Cc2cc(OCCCC(=O)O)c(Cl)c(Cl)c2C1=O (stereo unspecified)	·	·	·	–	·	39.8µM
C=CC(C)=O	·	·	·	–	·	·
C/C(=C/CCC(C)[C@H]1CC[C@@]2(C)C3=C(CC[C@]12C)[C@@]1(C)CCC(=O)C(C)(C)[C@@H]1CC3)C(=O)O (stereo partly specified)	13.4µM	–	–	–[2.36 µM]	–	?
CCCSP(=S)(OCC)Oc1ccc(Cl)cc1Cl (stereo unspecified)	·	·	·	?	·	7.08µM
C/C(=N\NC(=S)Nc1ccccc1)c1c(O)n(C)c(=O)n(C)c1=O	21µM	–	–	–	–	?
CC(C)(OOC(C)(C)c1ccccc1)c1ccccc1	·	·	·	–	·	·
COc1ccccc1N1CCN(Cc2ccc(Br)cc2)CC1	–	–	-76	·	–	–
CN(C)c1ccc([N+](=O)[O-])c([N+](=O)[O-])c1	–	·	–	·	–	–
CCCCCN1C(=O)c2ccccc2[C@@]2(C(=O)OCC)Cc3cc(OC)ccc3[C@@H]12	5.3µM	·	·	·	·	·
C=CCN1C(=O)NC(=O)/C(=C/c2cc3c4c(c2)CCCN4CCC3)C1=O	?	–	–	–	–	–
CC(C)CC1C(C#N)=C(N)Oc2c1c(=O)oc1ccccc21 (stereo unspecified)	12µM	–	–	–	–	?
S=c1[nH]nc(C2CC2)n1Cc1ccco1	?	–	–	–	-323	–
NC1C=CC=C(C(=O)O)C1 (stereo unspecified)	–	·	–	?	–	–
